Reference: PubChem BioAssay AID1159580 (chemical genetic matrix, 2015)
Values joined by “and” are separate entries in the source; they are usually repeats but may differ in a detail not shown here. Identical values can stand only once. Out of some 5,500 compounds screened, about 2,000 (36%) were called active. Another 18% or so got no clear call; they are omitted. No stated cut-off is given here; in the data, active means normalized growth mostly below about 0.91 (no sharp cut-off); inconclusive means no clear call, values can overlap the other calls; inactive means mostly above about 0.92. The list shows a part of the results.

Assay: chemical genetic growth profiling, strain panel (AID 1159580);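 further: tested at 20 µM; growth read once vehicle control cultures reached saturation at 30 °C; 1 = growth at the plate median or of vehicle wells; lower values mean less growth of the strain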
Settings: S. cerevisiae deletion strains, growth OD

Measured: normalized growth

O=C(O)c1cccnc1
inactive: locus YAL013W, strain DEP1, hits give low values 0.987 | locus YAL021C, strain ccr4, hits give low values 1 | locus YAL026C, strain drs2, hits give low values 0.993 | locus YAL030W, strain snc1, hits give low values 0.994 | locus YBL061C, strain skt5, hits give low values 1.02 | locus YBR009C, strain hhf1, hits give low values 1.01 | locus YBR021W, strain FUR4, hits give low values 1.02 | locus YBR023C, strain chs3, hits give low values 1.01 | locus YBR171W, strain sec66, hits give low values 0.997 | locus YBR229C, strain ROT2, hits give low values 0.96 | locus YBR231C, strain swc5, hits give low values 0.996 | locus YBR279W, strain paf1, hits give low values 1 | locus YCL011C, strain gbp2, hits give low values 0.984 | locus YCL016C, strain dcc1, hits give low values 1.03 | locus YCL029C, strain bik1, hits give low values 1.01 | locus YCL061C, strain MRC1, hits give low values 1 | locus YCL069W, strain vba3, hits give low values 0.976 | locus YCR088W, strain abp1, hits give low values 0.992 | locus YDL005C, strain med2, hits give low values 0.98 | locus YDL035C, strain GPR1, hits give low values 0.968 | locus YDL040C, strain nat1, hits give low values 0.987 | locus YDL074C, strain BRE1, hits give low values 1.02 | locus YDL101C, strain DUN1, hits give low values 1.01 | locus YDL134C, strain PPH21, hits give low values 0.984 | locus YDL185W, strain tfp1, hits give low values 1.01 | locus YDL192W, strain arf1, hits give low values 1 | locus YDR001C, strain nth1, hits give low values 0.992 | locus YDR069C, strain doa4, hits give low values 1.01 | locus YDR101C, strain arx1, hits give low values 1.02 | locus YDR137W, strain rgp1, hits give low values 1.05 | locus YDR150W, strain NUM1, hits give low values 0.983 | locus YDR159W, strain sac3, hits give low values 0.977 | locus YDR162C, strain NBP2, hits give low values 0.985 | locus YDR195W, strain ref2 1.01 | locus YDR297W, strain sur2, hits give low values 0.996 | locus YDR318W, strain mcm21, hits give low values 1.04 | locus YDR334W, strain swr1, hits give low values 0.971 | locus YDR335W, strain msn5, hits give low values 0.993 | locus YDR388W, hits give low values 1 | locus YDR392W, strain spt3, hits give low values 0.973 | locus YDR502C, strain sam2, hits give low values 1 | locus YEL003W, strain gim4, hits give low values 0.985 | locus YEL037C, strain rad23, hits give low values 0.977 | locus YEL061C, strain CIN8 (second series), hits give low values 0.98 | locus YEL061C, strain CIN8, hits give low values 0.989 | locus YER015W, strain faa2, hits give low values 0.998 | locus YER016W, strain bim1, hits give low values 0.992 | locus YER110C, hits give low values 0.985 | locus YER111C, strain swi4, hits give low values 0.999 | locus YER155C, strain BEM2 (second series), hits give low values 0.995 | locus YER155C, strain BEM2, hits give low values 1.02 | locus YER167W, strain BCK2, hits give low values 0.982 | locus YFR010W, strain ubp6, hits give low values 0.995 | locus YGL078C, strain dbp3, hits give low values 1 | locus YGL086W, strain mad1, hits give low values 1.02 | locus YGL167C, strain pmr1, hits give low values 1.01 | locus YGL173C, strain kem1, hits give low values 1.01 | locus YGL227W, strain vid30, hits give low values 0.987 | locus YGL240W, strain doc1, hits give low values 1.01 | locus YGL248W, strain PDE1, hits give low values 0.983 | locus YGL253W, strain hxk2, hits give low values 0.987 | locus YGR078C, strain PAC10, hits give low values 1.04 | locus YGR135W, strain pre9, hits give low values 1.05 | locus YGR229C, strain SMI1, hits give low values 1.03 | locus YGR252W, strain gcn5, hits give low values 0.919 | locus YHR013C, strain ard1, hits give low values 1.04 | locus YHR027C, strain rpn1, hits give low values 1.01 | locus YHR030C, strain SLT2, hits give low values 0.997 and 1 | locus YHR079C, strain IRE1 (second series), hits give low values 1.01 | locus YHR079C, strain IRE1, hits give low values 1.03 | locus YHR094C, strain hxt1, hits give low values 0.999 | locus YHR129C, strain ARP1, hits give low values 1.01 | locus YHR142W, strain chs7, hits give low values 1.01 | locus YHR200W, strain rpn10, hits give low values 1.02 | locus YIL066C, strain RNR3, hits give low values 0.982 | locus YIL073C, strain SPO22, hits give low values 1.01 | locus YIL125W, strain kgd1, hits give low values 0.984 | locus YIR030C, strain dcg1, hits give low values 0.996 | locus YJL092W, strain hpr5, hits give low values 0.978 | locus YJL095W, strain BCK1 (second series), hits give low values 1 | locus YJL095W, strain BCK1, hits give low values 1.05 and 0.999 | locus YJL115W, strain asf1, hits give low values 0.973 | locus YJL129C, strain trk1, hits give low values 0.949 | locus YJL134W, strain LCB3, hits give low values 0.991 | locus YJL154C, strain vps35, hits give low values 0.977 | locus YJL164C, strain tpk1, hits give low values 1.02 | locus YJL166W, strain qcr8, hits give low values 0.988 | locus YJL168C, strain set2, hits give low values 1 | locus YJL187C, strain SWE1 (second series), hits give low values 0.996 | locus YJL187C, strain SWE1, hits give low values 0.99 | locus YJR043C, strain POL32, hits give low values 1.05 | locus YJR066W, strain TOR1, hits give low values 0.971
